Data as given in PubChem BioAssay AID485314 (National Center for Advancing Translational Sciences (NCATS), 2010).
Among all 340,000 compounds or so, about 4,500 (1.3%) were called active. Roughly 5% stayed inconclusive and do not appear here. The call rests on the fitted dose curve; in most records, active means well fitted inhibition curve with a large enough effect; inconclusive means small, poorly fitted or top-dose-only effect, or another doubt; inactive means no such curve, though single readings can be large or run the other way. The list comes from a sample in which actives are over-represented; it also holds similar structures and randomly drawn compounds.

Each molecule was assayed against DNA polymerase beta (Homo sapiens) (UniProt P06746) (assay: qHTS Assay for Inhibitors of DNA Polymerase Beta). Settings: Pol beta primer extension/strand displacement, fluorescence kinetic; series mostly up to 114 µM; activity change, negative = inhibition: at the top concentration.
Outline: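 Human Pol beta at 10 nM; strand-displacement substrate 50 nM final. Compound exposure 15 min at room temperature before start, reaction 10 min at room temperature.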
On the % scale 0 is the no-effect control and ±100 the full control effect; potency means the concentration at half of the fitted maximal effect.

Row | Structure (SMILES) | activity change, negative = inhibition | Potency
1 | COc1cc(/C=C2/C(=O)NN(c3ccc(F)cc3)C2=O)cc([N+](=O)[O-])c1O | -29.4% (inactive) | 
2 | CC(C)CNC(=O)COC(=O)/C=C/c1ccco1 |  | 28.2 µM (active)
3 | Cc1nnc(SCC2=C(C(=O)O)N3C(=O)C(NC(=O)Cn4nc(C)c(Cl)c4C)C3SC2)s1 (stereo not given) |  | 39.8 µM (active)
4 | COc1cccc(NC(=O)CSc2cc(=O)n(C)c3ccc(Cl)cc23)c1 | 17.1% (inactive) | 
5 | O=c1c2ccccc2c(-c2ccc(Br)cc2)nn1Cc1ccccc1 | 1.64% (inactive) | 
6 | CCN(CCCNC(=O)c1cc2c(=O)n(CC)c3ccccc3c2s1)Cc1ccccc1 | 33.1% (inactive) | 
7 | N#Cc1c(-c2ccc(F)cc2)nc(-c2ccccc2)[nH]c1=O | 1.71% (inactive) | 
8 | Cn1c(=O)c2c(-c3ccccc3Br)n(Cc3ccccc3)cc2n(C)c1=O | 0.692% (inactive) | 
9 | CCOc1ccc(NC(=O)C2CCN(C(=O)N3CCOc4ccccc43)CC2)cc1 | 10.2% (inactive) | 
10 | COc1ccc(NC(=S)NCc2cccs2)c(OC)c1 | 0.939% (inactive) | 
11 | Cc1coc2c(O)cc3c(c12)OC1(N2CCCCC2)C(=O)NCCCC31 (stereo not given) |  | 50.1 µM (active)
12 | CC1CCC2(CC1)N=C(c1ccccc1)C(=O)N2CC(=O)Nc1ccc(F)c(Cl)c1 (stereo not given) | 8.62% (inactive) | 
13 | O=C(Nc1nnc(Cc2ccc(Cl)cc2)s1)c1ccncc1 | 3.6% (inactive) | 
14 | CC1CCCN(c2csc3ccc(F)cc3c2=O)C1 (stereo not given) | 13.1% (inactive) | 
15 | CCSC1=C(C#N)C(=O)n2c1cc1c2CCCC1 |  | 39.8 µM (active)
16 | O=C(NCc1ccccn1)c1ccc2nc(-c3ccco3)c(-c3ccco3)nc2c1 |  | 3.16 µM (active)
17 | CCOC(=O)c1ccc(NC(=O)c2c(NCc3cccs3)sc3c2CCCC3)cc1 | 1.84% (inactive) | 
18 | Cc1ccc(/C=N/NC(=O)CSc2nc3ccccc3o2)cc1 |  | 44.7 µM (active)
19 | Cc1cccc(C)c1Nc1nnc(SCC(=O)Nc2sccc2C#N)s1 | -26.1% (inactive) | 
20 | CCOC(=O)c1ccc(NC(=O)Cc2cccs2)cc1 | 1.56% (inactive) | 
21 | COc1ccc(OC(C)C(=O)NCCc2nc3ccccc3[nH]2)cc1 (stereo not given) | 3.64% (inactive) | 
22 | COc1ccc(S(=O)(=O)Nc2cc3c(C(=O)OC(C)C)c(C)oc3c3ccccc23)cc1 | -24.9% (inactive) | 
23 | Cc1cccc(NC(=O)CSc2nc(-c3ccco3)cc(C(F)(F)F)n2)c1C | -2.02% (inactive) | 
24 | COC/C=C/C1=CC2=CC(=O)C(C)(OC(=O)CCC(=O)OC)C(=O)C2=CO1 (stereo not given) |  | 39.8 µM (active)
25 | Cc1ccccc1-c1nc2scc(CCNC(=O)C(=O)Nc3ccc(F)cc3F)n2n1 | -10.8% (inactive) | 

Row | Structure (SMILES) | activity change, negative = inhibition | Potency
26 | CCOc1ccc(N(C)S(=O)(=O)c2cc(-c3cnc(C)o3)ccc2OC)cc1 | 3.9% (inactive) | 
27 | COc1ccc(Cl)cc1NC(=O)CCS(=O)(=O)c1ccc(Br)cc1 |  | 3.16 µM (active)
28 | CC(C)(C)C(=O)CSc1nc2ccccc2o1 | 4.4% (inactive) | 
29 | Cc1ccccc1-c1nc(CS(=O)(=O)CC(=O)Nc2cc(Cl)cc(Cl)c2)c(C)o1 | 0.293% (inactive) | 
30 | Cc1cccc(CCNC(=O)c2ccc3c(c2)nc2n3CCC(C)C2)c1 (stereo not given) | -17.9% (inactive) | 
31 | Cc1ccccc1CCNC(=O)C1CCN(c2nc3ccccc3nc2C(F)(F)F)CC1 | -0.653% (inactive) | 
32 | Cc1ccc(OCCCC(=O)Nc2ccc(S(=O)(=O)Nc3cc(C)nc(C)n3)cc2)cc1 | 16.7% (inactive) | 
33 | CCOc1cccc2cc(-c3cn4c(n3)sc3cc(C)ccc34)c(=O)oc12 | 50.3% (inactive) | 
34 | O=C(CSC(=S)N1CCOCC1)c1ccccc1 | 2.75% (inactive) | 
35 | CCC(C)NC(=O)CSC1=Nc2ccccc2C2=NC(CCC(=O)NCc3ccco3)C(=O)N12 (stereo not given) | 11.3% (inactive) | 
36 | NC(=O)CCN1CCN(S(=O)(=O)/C=C/c2ccccc2)CC1 | 17.7% (inactive) | 
37 | CC(=O)c1ccc(NC(=O)CCc2nc(-c3ccc(C)cc3)no2)cc1 | -29.3% (inactive) | 
38 | COc1cccc(CNC(=O)c2ccc3c(c2)N(Cc2ccc(C(F)(F)F)cc2)C(=O)c2ccccc2S3)c1OC | 0.414% (inactive) | 
39 | Cc1ccccc1OCCOc1ccc([N+](=O)[O-])cc1/C=N/n1cnnc1 | 2.22% (inactive) | 
40 | CSc1ccccc1NC(=O)CCS(=O)(=O)c1nc(-c2cccs2)cc(C(F)(F)F)n1 | -1.2% (inactive) | 
41 | Cc1ccc(-c2nc3ccccn3c2Nc2c(C)cccc2C)o1 | 26.6% (inactive) | 
42 | COc1ccc(CCNc2nc3c(-c4cccc(F)c4)nnn3c3ccccc23)cc1OC | 40.6% (inactive) | 
43 | Cn1c(SCC(=O)N/N=C/c2ccc(O)c(O)c2)nc2ccccc21 | -12.5% (inactive) | 
44 | CCOc1ccc(N(CC)S(=O)(=O)N2CCCC(C(=O)Nc3ccc(C(C)=O)cc3)C2)cc1 (stereo not given) | 4.94% (inactive) | 
45 | O=C(Nc1ccc(OC(F)(F)F)cc1)C1CCCN(S(=O)(=O)c2ccc(Br)s2)C1 (stereo not given) | -6.29% (inactive) | 
46 | COc1ccc(-c2c3c(=O)n(C)c(=O)n(C)c3c3c(C)nc4ccccc4n23)cc1 | -27.7% (inactive) | 
47 | COc1ccc(Cl)cc1S(=O)(=O)N1CCN(CC(=O)C(C)(C)C)CC1 | -0.0725% (inactive) | 
48 | Cc1ccccc1NC(=O)Cn1cc(C(=O)c2cccs2)c2ccccc21 | -21.9% (inactive) | 
49 | CCOC(=O)c1c(NC(=O)c2ccc(S(=O)(=O)N3CCCC(C)C3)cc2)sc2c1CCN(C(C)C)C2 (stereo not given) | -0.886% (inactive) | 
50 | CCOc1ccc2nc(N3CCCC(C(=O)Nc4cc(C)ccc4C)C3)sc2c1 (stereo not given) | 1.66% (inactive) | 

Row | Structure (SMILES) | activity change, negative = inhibition | Potency
51 | Cc1c(Cl)cccc1NC(=O)C(=O)NCCc1csc2nc(-c3ccccc3F)nn12 | 12.1% (inactive) | 
52 | Cc1ccc(OC(=O)CCC(=O)Nc2ccc(Br)cc2)cc1 | 5.33% (inactive) | 
53 | CCOC(=O)c1ccc(N2C(=O)c3n[nH]c(-c4ccco4)c3C2c2ccc(O)cc2)cc1 (stereo not given) | 22.2% (inactive) | 
54 | COc1c(O)cc2oc(-c3ccc(O)c(O)c3)cc(=O)c2c1O |  | 6.31 µM (active)
55 | NC(=O)c1ccc(NC(=O)COC(=O)c2ccc([N+](=O)[O-])cc2)cc1 | 0.237% (inactive) | 
56 | COC(=O)c1ccccc1NS(=O)(=O)c1ccc2c(c1)CCCN2C(C)=O | 29% (inactive) | 
57 | CCOc1ccc(NC(=O)C/C(C)=N/NC(=O)Cc2cccs2)cc1 | 31% (inactive) | 
58 | O=C(CN1CCN(S(=O)(=O)/C=C/c2ccccc2)CC1)NC(=O)NCc1ccco1 |  | 25.1 µM (active)
59 | Cc1ccc(Nc2c(-c3ccc(C)cc3)nc3cnccn23)cc1 | 2.74% (inactive) | 
60 | Fc1ccc(-c2ccc(-c3nn4c(-c5ccco5)nnc4s3)o2)cc1 |  | 44.7 µM (active)
61 | O=C(Nc1ccc2nc(SCC(=O)N3CCCc4ccccc43)sc2c1)c1ccc(Cl)cc1 | -10.6% (inactive) | 
62 | CCOc1ccc(-n2c(C)nc3c(cnn3-c3ccc(C)cc3)c2=O)cc1 | 3.24% (inactive) | 
63 | COc1ccccc1-c1cc2nc(C)c(CCC(=O)O)c(C)n2n1 | 7.49% (inactive) | 
64 | COc1ccc(-c2nc3c(c(SCC(=O)Nc4ccc(C(=O)O)cc4)n2)Cc2ccccc2O3)cc1 |  | 2.24 µM (active)
65 | CCC(C)NC(=O)C1c2ccccc2Oc2ccccc21 (stereo not given) | -7.44% (inactive) | 
66 | Cc1cccc(NC(=O)CSc2nnc(-c3ccco3)o2)c1 | 2.85% (inactive) | 
67 | O=c1/c(=C/c2ccc(CNS(=O)(=O)c3ccccc3)o2)sc2n1CCN=2 |  | 50.1 µM (active)
68 | Cc1nc2c(c(=O)n1Cc1ccco1)c1nc3ccccc3nc1n2Cc1ccccc1 |  | 20 µM (active)
69 | CCC(=O)N1c2ccc(S(=O)(=O)NCc3ccco3)cc2CC1C (stereo not given) |  | 0.398 µM (active)
70 | O=C(Cc1cccs1)Nc1nnc(SCc2ccc(F)cc2)s1 | -18.1% (inactive) | 
71 | CC(C)(C)c1ccc(S(=O)(=O)Nc2ccc(O)c(Sc3nc4ccccc4s3)c2)cc1 | -0.511% (inactive) | 
72 | O=C(COc1ccc(Cl)cc1)Nc1ccccc1CO | 11.2% (inactive) | 
73 | CCN1/C(=C\c2ccc3ccccc3[n+]2CC)Sc2cc(C)ccc21 |  | 25.1 µM (active)
74 | CCOc1cc(CNC(=O)c2sc3ncnc(N(C)C4CCCCC4)c3c2C)ccc1OC | -1.77% (inactive) | 
75 | O=C(NNC(=O)c1cc2c(s1)CCCC2)c1ccccc1 | -1.77% (inactive) | 

Row | Structure (SMILES) | activity change, negative = inhibition | Potency
76 | COc1ccc(NC(=O)c2sc3nc[nH]c(=O)c3c2C)cc1 | 2.14% (inactive) | 
77 | S=c1[nH]nc(-c2cc(-c3ccsc3)n[nH]2)n1-c1ccccc1 | 38.9% (inactive) | 
78 | COc1cc(OC)cc(C(=O)Nc2c(C(=O)Nc3ccc(F)cc3)oc3ccccc23)c1 | -2.89% (inactive) | 
79 | Oc1c(Cl)cc(Cl)c(Cl)c1Cc1c(O)c(Cl)cc(Cl)c1Cl |  | 28.2 µM (active)
80 | CC1=C(C)C(=O)OC(C(C)C2CCC3C4CC=C5CC(OC6OC(COC7OC(CO)C(O)C(O)C7O)C(O)C(O)C6O)CC(O)C5(C)C4CCC23C)C1 (stereo not given) | 0.697% (inactive) | 
81 | O=c1oc(-c2ccco2)nc2sc3c(c12)CCCCC3 | 3.53% (inactive) | 
82 | c1ccc2cc3c(NCCN4CCOCC4)ccnc3cc2c1 |  | 14.1 µM (active)
83 | Cc1c(Cl)cccc1NC(=O)N1CCN(C(=O)c2nsc3ccccc23)CC1 | -0.591% (inactive) | 
84 | COc1cccc(CNC(=O)CCc2nc(-c3ccc(C)cc3)no2)c1 | 0.0036% (inactive) | 
85 | Cn1c(=O)oc2cc(S(=O)(=O)CCC(=O)NCCc3ccc(Cl)cc3)ccc21 | 0.302% (inactive) | 
86 | Cc1cc(C)cc(NS(=O)(=O)c2ccc3[nH]cc(C(=O)N4CCCCC4)c(=O)c3c2)c1 | -3.39% (inactive) | 
87 | CCOC(=O)c1c(C)oc2ccc(N(C(=O)c3ccncc3)S(=O)(=O)c3ccc(CC)cc3)cc12 | -2.09% (inactive) | 
88 | Cc1ccc(-c2nn(CCC(=O)Nc3ccc(OC(F)(F)F)cc3)c(=O)c3ccccc23)cc1 | 21.3% (inactive) | 
89 | COc1cccc(CNC(=O)Cc2csc3nc(-c4ccccc4)cn23)c1 | 0.953% (inactive) | 
90 | CCOc1ccc(-n2c(O)c(/C=N/c3ccnn3Cc3ccncc3)c3ccccc3c2=O)cc1 | 11.5% (inactive) | 
91 | CCn1cc2nc(SCc3ccccc3Cl)n(CCc3ccccc3)c(=O)c2n1 | 1.98% (inactive) | 
92 | Cc1ccsc1-c1cc(C(=O)O)c2c(ccc3ccccc32)n1 | 13.8% (inactive) | 
93 | O=C(Nc1ccc2nc(SCCOc3ccccc3)sc2c1)c1ccco1 | 6.94% (inactive) | 
94 | NC(=O)c1c(NC(=O)CSc2nnc(-c3ccco3)n2N)sc2c1CCCC2 |  | 39.8 µM (active)
95 | Cc1cccc(-c2nc(SCc3ccc(Br)cc3)n3[nH]c(=O)cc3n2)c1 | -25.2% (inactive) | 
96 | CCOC(=O)c1c(NC(=O)CSc2cn(CCNC(=O)c3cccc(C(F)(F)F)c3)c3ccccc23)sc2c1CCC2 | 1.43% (inactive) | 
97 | O=C(O)CCC(=O)N(Cc1ccccc1)Cc1ccccc1 | -17.8% (inactive) | 
98 | CCCCNC(=O)c1c[nH]c2ccc(S(=O)(=O)Nc3ccc(OCC)cc3)cc2c1=O | -18.1% (inactive) | 
99 | Cc1cccc2nc(-c3ccc(Cl)s3)c(Nc3ccc4c(c3)OCCO4)n12 | -14.7% (inactive) | 
100 | O=C(C1CCC1)N1CCN(c2ccccc2)CC1 | 12.2% (inactive) | 
